Common to all, as to parameters: scale not given: direction of the effect not stated beside the values
In test [1] the target is Protein translocase subunit SecA (Escherichia coli (strain K12)) (UniProt P10408). The test can be described thus: Assay to Identify E. coli SecA ATPase Inhibitors. The settings on record: 30 µM. It counts as functional.
Test [2] addresses T1, Ubiquitin-activating enzyme e1, putative (Leishmania donovani (strain BPK282A1)) (UniProt E9BSI1).
T1 sequence (whole entry): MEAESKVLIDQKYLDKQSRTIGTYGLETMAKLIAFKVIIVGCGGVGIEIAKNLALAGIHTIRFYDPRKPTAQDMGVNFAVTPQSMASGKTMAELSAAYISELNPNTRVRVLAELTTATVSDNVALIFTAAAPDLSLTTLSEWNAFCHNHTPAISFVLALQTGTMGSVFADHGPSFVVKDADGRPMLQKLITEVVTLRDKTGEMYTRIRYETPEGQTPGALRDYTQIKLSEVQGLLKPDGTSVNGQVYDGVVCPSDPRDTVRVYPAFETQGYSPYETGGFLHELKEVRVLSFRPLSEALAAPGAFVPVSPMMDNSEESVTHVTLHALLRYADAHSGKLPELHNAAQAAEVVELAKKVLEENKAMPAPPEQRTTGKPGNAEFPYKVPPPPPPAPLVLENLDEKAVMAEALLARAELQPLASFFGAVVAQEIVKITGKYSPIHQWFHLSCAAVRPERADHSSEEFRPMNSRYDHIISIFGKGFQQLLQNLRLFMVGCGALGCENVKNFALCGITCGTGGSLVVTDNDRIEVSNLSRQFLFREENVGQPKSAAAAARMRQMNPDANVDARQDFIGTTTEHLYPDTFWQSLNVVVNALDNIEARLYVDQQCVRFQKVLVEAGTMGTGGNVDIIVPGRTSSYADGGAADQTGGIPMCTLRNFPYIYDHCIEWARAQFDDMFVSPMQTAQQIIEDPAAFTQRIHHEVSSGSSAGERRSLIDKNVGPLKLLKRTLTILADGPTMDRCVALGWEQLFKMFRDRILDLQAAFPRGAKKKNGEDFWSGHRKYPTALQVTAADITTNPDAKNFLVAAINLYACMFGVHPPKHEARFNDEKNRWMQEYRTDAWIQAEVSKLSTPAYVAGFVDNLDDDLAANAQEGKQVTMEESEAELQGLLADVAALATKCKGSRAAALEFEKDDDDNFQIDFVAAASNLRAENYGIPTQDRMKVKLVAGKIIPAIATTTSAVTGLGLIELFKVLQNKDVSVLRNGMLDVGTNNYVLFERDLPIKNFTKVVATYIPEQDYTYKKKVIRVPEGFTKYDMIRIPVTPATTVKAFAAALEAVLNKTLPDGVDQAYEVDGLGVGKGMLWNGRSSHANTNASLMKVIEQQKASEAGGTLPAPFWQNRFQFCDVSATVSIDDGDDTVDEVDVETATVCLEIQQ
The test can be described thus: Leishmania donovani Ubiquitin Activating Enzyme (LdE1). It counts as functional. Conditions: 30 µM.

Test [3] deals with AMP-activated protein kinase, AMPK (Homo sapiens) (UniProt P54646+O43741+P54619+Q9UGJ0+Q9Y478+Q13131+Q9UGI9). Kind of test: AMP-dependent Kinase enzyme assay. An in vitro enzyme assay that detects ADP turnover that is directly proportional to AMPK activity. This uses naive AMPK that is activated during the assay with MK-8722. In kind it is functional. Conditions: 30 µM.
Test [4] has as its target Sialic acid-binding Ig-like lectin 9 (Homo sapiens) (UniProt Q9Y336). The test can be described thus: Hs-Siglec9 ALPHAscreen SOP 20170721. The settings on record: 10 µM.
A further test has as its system Trypanosoma cruzi. The test can be described thus: Trypanosoma cruzi phosphomannomutase and mannose-1-phosphate guanylyltransferase assay. It counts as functional. The settings on record: 10 µM.
Test [5] addresses T2, Arginase-2, mitochondrial (Homo sapiens) (UniProt P78540).
T2 sequence (whole entry): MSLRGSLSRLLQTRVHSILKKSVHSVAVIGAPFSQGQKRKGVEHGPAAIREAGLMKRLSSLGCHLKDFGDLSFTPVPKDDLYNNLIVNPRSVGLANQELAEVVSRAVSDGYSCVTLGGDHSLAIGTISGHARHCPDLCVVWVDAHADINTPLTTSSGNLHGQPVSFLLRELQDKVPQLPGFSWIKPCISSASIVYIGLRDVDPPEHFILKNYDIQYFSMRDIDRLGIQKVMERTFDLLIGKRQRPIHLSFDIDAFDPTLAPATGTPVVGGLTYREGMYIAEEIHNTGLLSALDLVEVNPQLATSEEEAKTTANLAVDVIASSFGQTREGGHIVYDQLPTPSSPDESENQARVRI
The test can be described thus: in vitro enzyme assay to detect the production of urea directly proportional to the activity of Arginase II. Further: in the data most compounds retested in dose-response had high values. It counts as functional. Conditions: 33.3 µM.

The target in test [6] is T3, Proteasome subunit beta (Trypanosoma cruzi) (UniProt O96673).
T3 sequence (whole entry): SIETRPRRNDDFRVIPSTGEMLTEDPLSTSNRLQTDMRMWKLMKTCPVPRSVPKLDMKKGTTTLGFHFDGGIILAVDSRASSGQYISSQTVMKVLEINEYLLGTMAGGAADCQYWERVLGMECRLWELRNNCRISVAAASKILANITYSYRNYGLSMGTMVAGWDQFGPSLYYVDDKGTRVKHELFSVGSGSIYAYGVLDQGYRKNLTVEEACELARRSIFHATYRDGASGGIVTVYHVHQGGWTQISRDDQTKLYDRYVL
Kind of test: Trypanosoma cruzi proteasome chymotrypsin-like activity (TcProtChymo) assay. Further: in the data most compounds retested in dose-response had high values. In kind it is functional. The settings on record: 9.37 µM.

For a further test, the species on record is Homo sapiens. Kind of test: To identify inhibition of the IFN signalling (Jak-Stat) pathway via expression of an eGFP reporter gene under the control of an IFN-stimulated response element (ISRE) containing MxA promoter. It counts as functional. The settings on record: 30 µM.
The target of test [7] is T4, Tyrosyl-tRNA synthetase, putative (Trypanosoma cruzi (strain CL Brener)) (UniProt Q4DSP6).
T4 sequence (whole entry): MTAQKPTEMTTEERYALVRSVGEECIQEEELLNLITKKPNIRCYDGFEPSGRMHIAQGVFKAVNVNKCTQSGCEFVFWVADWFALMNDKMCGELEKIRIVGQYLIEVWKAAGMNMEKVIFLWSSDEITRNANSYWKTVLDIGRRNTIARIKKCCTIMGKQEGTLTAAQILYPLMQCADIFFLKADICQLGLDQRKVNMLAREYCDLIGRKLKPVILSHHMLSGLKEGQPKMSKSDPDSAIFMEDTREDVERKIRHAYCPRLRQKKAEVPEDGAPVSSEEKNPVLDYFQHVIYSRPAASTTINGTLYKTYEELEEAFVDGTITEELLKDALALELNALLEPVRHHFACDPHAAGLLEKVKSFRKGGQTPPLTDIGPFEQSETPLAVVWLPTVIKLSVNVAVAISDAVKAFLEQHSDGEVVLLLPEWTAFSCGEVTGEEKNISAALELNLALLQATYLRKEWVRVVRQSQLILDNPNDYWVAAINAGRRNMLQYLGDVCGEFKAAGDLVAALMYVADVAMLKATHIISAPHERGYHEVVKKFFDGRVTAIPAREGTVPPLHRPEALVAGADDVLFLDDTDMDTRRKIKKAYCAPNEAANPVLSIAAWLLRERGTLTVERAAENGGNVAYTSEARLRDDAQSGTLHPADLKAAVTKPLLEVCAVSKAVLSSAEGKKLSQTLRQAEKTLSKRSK
The test can be described thus: Trypanosoma cruzi tyrosyl tRNA synthetase (TcYRS) _High Tyrosine SOP. Further: in the data most compounds retested in dose-response had high values. The settings on record: 30 µM. It counts as functional.

In test [8] the target is T4, Tyrosyl-tRNA synthetase, putative (Trypanosoma cruzi (strain CL Brener)). The test can be described thus: Trypanosoma cruzi tyrosyl tRNA synthetase (TcYRS) SOP. It counts as functional. Conditions: 30 µM.
The target of test [9] is Chromo domain-containing protein 1 (Saccharomyces cerevisiae (strain ATCC 204508 / S288c) (Baker's yeast)) (UniProt P32657). The test can be described thus: ScCHD-1 Enzyme Inhibition Assay. Further: in the data most compounds retested in dose-response had high values. The settings on record: 30 µM. In kind it is functional.

For some assays here: Measured potencies and affinities stand elsewhere.

Sialic acid-binding Ig-like lectin 9 (Homo sapiens), sequence (Q9Y336 whole entry): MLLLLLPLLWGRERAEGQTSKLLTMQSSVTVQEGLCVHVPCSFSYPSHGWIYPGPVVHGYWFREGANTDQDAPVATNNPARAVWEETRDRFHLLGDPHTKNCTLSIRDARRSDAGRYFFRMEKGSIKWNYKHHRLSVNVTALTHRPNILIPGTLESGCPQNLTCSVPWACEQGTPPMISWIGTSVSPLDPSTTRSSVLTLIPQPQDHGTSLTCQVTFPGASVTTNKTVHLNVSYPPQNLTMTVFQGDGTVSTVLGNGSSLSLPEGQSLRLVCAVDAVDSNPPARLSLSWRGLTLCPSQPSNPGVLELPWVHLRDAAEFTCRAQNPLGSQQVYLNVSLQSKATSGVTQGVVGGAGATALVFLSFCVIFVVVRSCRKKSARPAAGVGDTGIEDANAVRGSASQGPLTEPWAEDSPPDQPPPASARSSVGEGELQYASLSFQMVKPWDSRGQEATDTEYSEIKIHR
Protein translocase subunit SecA (Escherichia coli (strain K12)), sequence (P10408 whole entry): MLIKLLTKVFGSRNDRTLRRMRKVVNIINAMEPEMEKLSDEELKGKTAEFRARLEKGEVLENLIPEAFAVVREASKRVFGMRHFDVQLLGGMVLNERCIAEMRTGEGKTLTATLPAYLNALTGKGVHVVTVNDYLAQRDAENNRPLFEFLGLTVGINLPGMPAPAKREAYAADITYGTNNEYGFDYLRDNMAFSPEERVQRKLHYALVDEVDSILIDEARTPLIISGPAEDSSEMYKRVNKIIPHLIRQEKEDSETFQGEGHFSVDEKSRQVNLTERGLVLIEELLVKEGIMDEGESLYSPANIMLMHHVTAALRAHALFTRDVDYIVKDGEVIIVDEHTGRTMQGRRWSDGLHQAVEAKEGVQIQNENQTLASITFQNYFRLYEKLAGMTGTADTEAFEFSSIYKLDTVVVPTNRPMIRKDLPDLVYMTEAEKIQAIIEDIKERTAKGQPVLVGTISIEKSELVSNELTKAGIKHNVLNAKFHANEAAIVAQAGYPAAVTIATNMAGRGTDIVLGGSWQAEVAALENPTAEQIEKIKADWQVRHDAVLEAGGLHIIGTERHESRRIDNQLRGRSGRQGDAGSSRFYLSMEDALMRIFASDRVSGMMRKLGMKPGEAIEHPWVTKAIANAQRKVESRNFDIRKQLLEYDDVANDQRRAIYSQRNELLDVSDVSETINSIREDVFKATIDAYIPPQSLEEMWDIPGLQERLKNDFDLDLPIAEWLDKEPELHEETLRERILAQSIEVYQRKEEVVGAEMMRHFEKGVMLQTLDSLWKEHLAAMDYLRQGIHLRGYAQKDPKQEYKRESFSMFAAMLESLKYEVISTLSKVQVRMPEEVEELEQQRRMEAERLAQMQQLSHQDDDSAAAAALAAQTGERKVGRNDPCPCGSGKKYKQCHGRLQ
Chromo domain-containing protein 1 (Saccharomyces cerevisiae (strain ATCC 204508 / S288c) (Baker's yeast)), sequence (P32657 whole entry, the tested form may be a part): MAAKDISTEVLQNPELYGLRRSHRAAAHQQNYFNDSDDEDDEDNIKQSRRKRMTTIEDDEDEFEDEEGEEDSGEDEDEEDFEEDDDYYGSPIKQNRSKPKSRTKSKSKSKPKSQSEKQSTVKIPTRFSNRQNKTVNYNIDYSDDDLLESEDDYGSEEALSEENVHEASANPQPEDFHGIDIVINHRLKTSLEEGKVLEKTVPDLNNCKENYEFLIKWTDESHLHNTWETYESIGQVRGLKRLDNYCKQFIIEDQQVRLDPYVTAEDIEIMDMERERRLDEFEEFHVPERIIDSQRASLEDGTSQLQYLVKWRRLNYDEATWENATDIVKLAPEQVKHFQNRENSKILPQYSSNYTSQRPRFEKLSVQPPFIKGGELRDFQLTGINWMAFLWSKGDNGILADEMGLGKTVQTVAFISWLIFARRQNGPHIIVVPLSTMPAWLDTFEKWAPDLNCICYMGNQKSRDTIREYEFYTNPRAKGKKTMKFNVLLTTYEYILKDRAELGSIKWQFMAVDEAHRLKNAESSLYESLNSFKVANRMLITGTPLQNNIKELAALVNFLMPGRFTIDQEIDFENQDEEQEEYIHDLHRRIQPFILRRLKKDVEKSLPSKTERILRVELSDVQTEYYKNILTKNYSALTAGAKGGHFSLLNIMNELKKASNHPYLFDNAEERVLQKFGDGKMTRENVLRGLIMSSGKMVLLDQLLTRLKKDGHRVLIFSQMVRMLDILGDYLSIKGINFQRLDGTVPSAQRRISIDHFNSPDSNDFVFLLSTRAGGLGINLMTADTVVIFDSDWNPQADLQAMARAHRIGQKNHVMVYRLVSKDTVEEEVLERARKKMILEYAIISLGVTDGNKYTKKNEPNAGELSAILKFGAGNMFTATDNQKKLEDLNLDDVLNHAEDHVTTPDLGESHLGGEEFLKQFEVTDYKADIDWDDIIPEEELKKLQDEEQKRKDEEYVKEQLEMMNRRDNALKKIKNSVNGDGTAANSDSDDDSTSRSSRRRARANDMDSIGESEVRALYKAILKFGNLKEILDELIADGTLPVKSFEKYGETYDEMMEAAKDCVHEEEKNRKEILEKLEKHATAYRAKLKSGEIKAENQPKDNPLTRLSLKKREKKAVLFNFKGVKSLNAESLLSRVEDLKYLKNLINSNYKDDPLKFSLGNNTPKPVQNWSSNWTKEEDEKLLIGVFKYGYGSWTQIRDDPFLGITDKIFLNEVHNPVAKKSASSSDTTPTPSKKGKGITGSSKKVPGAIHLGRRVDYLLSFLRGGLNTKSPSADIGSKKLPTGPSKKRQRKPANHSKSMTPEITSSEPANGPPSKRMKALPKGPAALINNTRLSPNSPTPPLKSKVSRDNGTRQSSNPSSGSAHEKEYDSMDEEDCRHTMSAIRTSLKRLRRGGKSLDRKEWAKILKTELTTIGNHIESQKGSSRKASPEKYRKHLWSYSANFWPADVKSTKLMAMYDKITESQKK

For the compound `COCCC1(CO)CCCN(Cc2ccc(F)c(C)c2)C1` (stereo not given), the Percent Effect is -3.62% in [1]; 0% in [2]; -3.75% in test [3]; -6.12% in test [4]; -0.88% in the test with Trypanosoma cruzi; -1.24% in test [5]. For the same compound, the Percent Effect in [6] was 2.15%; in the test filed under Homo sapiens, -4.5%; in [7] it was 3.23%; in test [8] it was 1.24%; in test [9] it was 2.9%.
As for `CCCOc1ccc(CNC2CCCc3c2cnn3CC)cc1OC` (stereo not given), the Percent Effect in [1] was -6.15%; in [2], 15.2%; in test [3], -7.05%; in test [4] it was 11%; in the test on Trypanosoma cruzi, 6.33%; in [5], -3.04%. Also, the Percent Effect in test [6] was 5.98%; in the test listed under Homo sapiens it was 2.78%; in test [7], 9.36%; in [8] it was 21.5%; in test [9], -12.2%.
As to `NCC(c1ccccc1)N1CCc2sccc2C1` (stereo not given), the Percent Effect was -1.09% in [1]; 7.89% in [2]; -9.46% in test [3]; -3.01% in test [4]; -3.41% in the test with Trypanosoma cruzi; -5.92% in [5]. Besides, the Percent Effect is 17.6% in [6]; 5.62% in the test listed under Homo sapiens; 8.51% in test [7]; 18.2% in test [8]; -3.07% in test [9].
Take `CCc1cnc(CNc2ccc(C(=O)N3CCCC(C)C3)cc2C)o1` (stereo not given): the Percent Effect in [1] was -1.36%; in test [2], -5.2%; in test [3], 6.76%; in test [4] it was -0.151%; in the test with Trypanosoma cruzi it was -0.936%; in [5], -1.78%. Moreover, the Percent Effect was 8.78% in [6]; 25.1% in the test listed under Homo sapiens; -0.971% in test [7]; 0% in test [8]; -5.54% in test [9].
For `COc1ccc(CN2CCCC2Cn2nc(C)nc2C)cc1F` (stereo not given), the Percent Effect in test [1] is -3.83%; in test [2] it was 6.33%; in test [3] it was 4.88%; in test [4], 0.831%; in the test with Trypanosoma cruzi, -0.718%; in [5], 2.8%. The Percent Effect in test [6] was 8.58%; in the test listed under Homo sapiens, 3.7%; in [7] it was 5.21%; in [8], 7.59%; in test [9], -16.6%.
For `COC(=O)CS(=O)(=O)CCC(=O)N1CCCC1c1ccsc1` (stereo not given), the Percent Effect in [1] is -3.22%; in test [2] it was 6.94%; in test [3] it was -5.88%; in test [4], 21.4%; with Trypanosoma cruzi, 2.82%; in [5], -2.21%. For the same compound, the Percent Effect in [6] was 5.44%; in the test filed under Homo sapiens, -6.88%; in test [7] it was 5.26%; in [8], 7.69%; in test [9], -2.96%.
On to `Cc1cnn(CCNCc2ccccc2Oc2cccnc2)c1`, for which the Percent Effect in [1] was -0.645%; in [2] it was 11.4%; in test [3], -5.35%; in test [4], -0.251%; in the test on Trypanosoma cruzi, -5.03%; in [5] it was -9.25%. Also, the Percent Effect in [6] is 23.3%; in the test listed under Homo sapiens, 6.29%; in test [7], 8.33%; in test [8] it was 7.59%; in test [9], -26%.
In the case of `CC(=O)Nc1nc(C(=O)NC(C)c2ccc3c(c2)OCCO3)cs1` (stereo not given), the Percent Effect is -5.25% in test [1]; 18.2% in test [2]; 6.51% in test [3]; -11.3% in test [4]; 5% in the test with Trypanosoma cruzi; -4% in test [5]. Further, the Percent Effect in test [6] is 8.97%; in the test filed under Homo sapiens it was 14.6%; in test [7] it was 3.81%; in test [8], 21.2%; in test [9] it was -21.9%.
Take `c1csc(CN2CCn3c(Cn4cncn4)cnc3C2)n1`: the Percent Effect in test [1] was -3.71%; in test [2], 2.67%; in test [3] it was 12.1%; in [4], 4.38%; in the test on Trypanosoma cruzi it was -0.984%; in test [5] it was 4.43%. Moreover, the Percent Effect in test [6] was 6.08%; in the test listed under Homo sapiens, -18.1%; in test [7], 2.13%; in test [8], 1.28%; in test [9], -1.62%.
Turning to `CC(O)CN1CCN(C(=O)CN(C)c2cnccn2)CC1` (stereo not given), the Percent Effect in test [1] was 3.16%; in [2], 5.41%; in test [3], -4.8%; in test [4], 6.58%; with Trypanosoma cruzi it was -2.12%; in test [5], -70%. For the same compound, the Percent Effect in [6] was 16.6%; in the test filed under Homo sapiens, 5.3%; in test [7] it was 3.7%; in test [8], 4.88%; in [9], -5.99%.
